In PubChem BioAssay AID1347147 (National Center for Advancing Translational Sciences (NCATS), 2019):
Records with an inconclusive call do not appear. Unmarked numbers belong to inactive results. The source made the active and inactive calls. The call rests on the fitted dose curve; in most records, active means well fitted inhibition curve with a large enough effect; inconclusive means small, poorly fitted or top-dose-only effect; inactive means no such curve, though single readings can be large or run the other way.

molecular target: N-terminal Xaa-Pro-Lys N-methyltransferase 1 (Homo sapiens) (UniProt Q9BV86); assay: qHTS Assay for Inhibitors of N-terminal methyltransferase 1 (NTMT1): MTaseGlo Confirmatory Screen, Round 2; conditions: NTMT1 enzyme, MTase-Glo SAH luminescence; series mostly up to 57.4 µM; activity change, negative = inhibition: at the top concentration
Outline: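 Luminescent MTase-Glo readout of SAH formed in 30 min at RT by 125 nM NTMT1, 100 µM SAM and 1 µM SPKRIA substrate, after ~15 min compound preincubation. Percent inhibition versus no-enzyme and DMSO controls was Hill-fitted.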
Potency means the concentration at half of the fitted maximal effect.
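Wherever activity change, negative = inhibition is given: plate controls were DMSO for no effect and no enzyme control for full effect.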

Sequence of N-terminal Xaa-Pro-Lys N-methyltransferase 1 (Homo sapiens) (Q9BV86 whole entry, looked up): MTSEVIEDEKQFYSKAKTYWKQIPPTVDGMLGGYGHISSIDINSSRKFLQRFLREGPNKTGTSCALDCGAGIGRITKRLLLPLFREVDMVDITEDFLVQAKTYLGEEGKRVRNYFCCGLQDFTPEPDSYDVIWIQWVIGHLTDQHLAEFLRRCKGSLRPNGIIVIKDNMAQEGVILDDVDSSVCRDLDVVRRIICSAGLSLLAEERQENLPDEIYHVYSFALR

Point of comparison: `Nc1nc(Cl)nc2c1ncn2[C@@H]1O[C@H](COP(=O)(O)OP(=O)(O)OP(=O)(O)O)[C@@H](O)[C@H]1O`, “activity change, negative = inhibition” value 102%. Against it:
- CC(CN1c2ccccc2Sc2ccccc21)N(C)C (configuration not stated) — lower, -1.58%
- NCCc1ccc(O)c(O)c1 — lower, -1.75%
- COc1ccc(/C=C2\COc3ccc(C)cc3C2=O)cc1O — lower, -3.92%
- Cc1ccc(S(=O)(=O)/C=C/C#N)cc1 — lower, 1.59%
- CN1Cc2sccc2C(c2ccc(O)c(O)c2)C1 (configuration not stated) — lower, -1.5%
- O=C1c2c(O)cc(O)cc2OC(c2ccc(O)c(O)c2)C1O (configuration not stated) — lower, -3.24%
- CCCc1cc(C)[nH]c(=O)c1CNC(=O)c1cc(-c2ccc(N3CCN(C(C)C)CC3)nc2)cc2c1cnn2C(C)C — lower, -20.9%
- COc1cc2nc(N3CCCN(C)CC3)nc(NC3CCNCC3)c2cc1OC — lower, 4.17%
- Cc1cc(C)c(CNC(=O)c2cc(-c3ccc(CN4CCOCC4)cc3)cc3c2cnn3C2CCCC2)c(=O)[nH]1 — lower, -6.46%
- CC#C[C@]1(O)CC[C@H]2[C@@H]3CCC4=CC(=O)CCC4=C3[C@@H](c3ccc(N(C)C)cc3)C[C@@]21C — lower, -10.1%
- S=C(Nc1ccccc1)Nc1nccs1 — lower, -10.3%
- Oc1ccc(Cn2cc[nH]c2=S)cc1 — lower, -4.41%
- CN(C)CCCN1c2ccccc2Sc2ccc(Cl)cc21 — lower, -9.4%
- NC[C@@H]1O[C@H](C23CC4CC(CC(C4)C2)C3)Cc2c1ccc(O)c2O — lower, -21.2%
- N#C/C(=C\c1ccc(O)c(O)c1)C(=O)c1ccc(O)c(O)c1 — lower, 8.34%
- O=[N+]([O-])c1ccc(-c2nc(-c3ccc(F)cc3)c(-c3ccncc3)[nH]2)cc1 — lower, -3.2%
- CC(C)(C)c1ccc(S(=O)(=O)/C=C\C#N)cc1 — lower, -10.1%
- Oc1ccc2ccccc2c1SSc1c(O)ccc2ccccc12 — lower, -14.1%
- CN(C)[C@@H]1C(=O)C(C(N)=O)=C(O)[C@@]2(O)C(=O)C3=C(O)c4c(O)ccc(Cl)c4[C@@H](O)[C@H]3C[C@@H]12 — lower, -18.8%
- S=C(S)N1CCCC1 — lower, -11.1%
- Cc1nn(-c2ccccc2)c(C)c1/C=N/N1CCN(Cc2ccccc2)CC1 — lower, -0.834%
- C=CCN1CCc2c(cc(O)c(O)c2Br)[C@@H](c2ccccc2)C1 — lower, -14.3%
- Nc1nc(F)nc2c1ncn2[C@@H]1O[C@H](CO)[C@@H](O)[C@@H]1O — lower, -3.06%
- Nc1nc(Nc2ccccc2)nc2c1ncn2[C@@H]1O[C@H](CO)[C@@H](O)[C@H]1O — lower, 14.3%
- O=[N+]([O-])c1ccc2c(c1)S(=O)(=O)C=C2 — lower, 1.82%
- Clc1nccc2c1ccc1ccccc12 — lower, -14.2%
- COc1cc(/C=C(\C#N)C(=O)c2ccc(O)c(O)c2)cc(I)c1O — lower, -22.8%
- COc1cc2c(NC3CCN(CC4CCCCC4)CC3)nc(N3CCCCC3)nc2cc1OCCCN1CCCCC1 — lower, -2.53%
- N#C/C(=C\c1ccc(O)c(O)c1)C(=O)NCCc1ccccc1 — lower, -3.64%
- OCCNc1ncnc2c1ncn2[C@@H]1O[C@@H](CO)[C@H](O)[C@@H]1O — lower, 76.3%
- COc1cc2nc(N3CCCN(C)CC3)nc(N3CCN(C)CC3)c2cc1OC — lower, 16.4%
- COC(=O)C1=C(C)NC(C)=C(C(=O)OC)C1c1ccccc1[N+](=O)[O-] — lower, 1%

For `Nc1c(S(=O)(=O)O)cc(Nc2ccc(Nc3nc(Cl)nc(Nc4ccc(S(=O)(=O)O)cc4)n3)c(S(=O)(=O)O)c2)c2c1C(=O)c1ccccc1C2=O`, the Potency was 31.6 µM (active).
In the case of `Nc1ccnc2c1ncn2[C@@H]1O[C@H](CO)[C@@H](O)[C@H]1O`, the Potency is reported as 10 µM (active).
In the case of `O=C1NC(=O)C(=Cc2ccc(-c3ccc(F)cc3O)o2)S1`, the Potency is reported as 35.5 µM (active).
`CSc1nc(N)c2ncn([C@@H]3O[C@H](COP(=O)(O)OP(=O)(O)O)C(O)[C@H]3O)c2n1` (some centres not stated) was tested, and the Potency was 20 µM (active).
